Results filed as inconclusive are left out. Calls of active or inactive are those of the source. Calls follow the shape of the dose curve; as a rule, active = well fitted curve in the direction sought with a large enough effect; inconclusive = small, poorly fitted or top-dose-only effect, or another doubt; inactive = no such curve, though single readings can be large or run the other way.
Assay: qHTS for differential inhibitors of proliferation of Plasmodium falciparum line 3D7 (AID 1876);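 as to activity, negative = inhibition: parasite growth measured after three days of culture; 0% = vehicle wells and -100% = reference inhibitor wells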
Settings: P. falciparum 3D7 proliferation inhibition; series mostly up to 28.7 µM; activity, negative = inhibition: at the top concentration
Potency is read from the fitted curve at half-maximal effect.

| SMILES | activity, negative = inhibition | Potency |
| --- | --- | --- |
| COc1cc(CC(=O)O)ccc1O | -2.86% (inactive) |  |
| NC(Cc1cccc(-c2ccccc2CP(=O)(O)O)c1)C(=O)O (centres undefined) | -3.81% (inactive) |  |
| Cn1c(=O)c2[nH]c(C3CCCC3)nc2n(C)c1=O | -5.41% (inactive) |  |
| CC(C)NCC(O)COc1ccc(CC(N)=O)cc1 (centres undefined) | 7.49% (inactive) |  |
| N[C@H](C(=O)O)[C@H](O)C(=O)O | 8.87% (inactive) |  |
| NC1C=CC=C(C(=O)O)C1 (centres undefined) | -26.3% (inactive) |  |
| NCCC1CCCC(CCN)N1 (centres undefined) | -3.03% (inactive) |  |
| CN(C)CCC(c1ccc(Br)cc1)c1ccccn1 (centres undefined) | -0.241% (inactive) |  |
| NC(N)=NC(N)=Nc1cccc(Cl)c1 |  | 11.2 µM (active) |
| CCN(CC)CCCCCCCCOC(=O)c1cc(OC)c(OC)c(OC)c1 |  | 5.62 µM (active) |
| COc1ccccc1N1CCN(CCCCNC(=O)c2ccc3ccccc3c2)CC1 |  | 2 µM (active) |
| C[C@H](O)C(=O)C1=Nc2c(nc(N)[nH]c2=O)NC1 | -6.52% (inactive) |  |
| c1ccc(CN2CCC3(CCCc4ccccc43)CC2)cc1 |  | 10 µM (active) |
| O=C(O)c1ccccc1Nc1ccccc1 | -1.15% (inactive) |  |
| NC(N)=[N+]1CCc2ccccc2C1 | -0.886% (inactive) |  |
| CC(N)=NCCCC[C@@H](N)C(=O)O | 7.07% (inactive) |  |
| O=C(O)C1=CCCN(CCON=C(c2ccccc2)c2ccccc2)C1 | -10.7% (inactive) |  |
| COc1cc(C(O)CO)ccc1O (centres undefined) | 1.31% (inactive) |  |
| COc1ccccc1N1CCN(CCCNc2c(C)c(=O)n(C)c(=O)n2C)CC1 |  | 8.91 µM (active) |
| CN[C@H](CC(=O)O)C(=O)O | -3.26% (inactive) |  |
| CSC(N)=NCCC[C@H](N)C(=O)O | -3.74% (inactive) |  |
| CN1CCN(c2nc3cc(C(F)(F)F)ccc3n3cccc23)CC1 |  | 7.94 µM (active) |
| O=C(O)/C(=C/c1c(C(=O)O)[nH]c2cc(Cl)cc(Cl)c12)c1ccccc1 | -8.29% (inactive) |  |
| NC1(C(=O)O)CCc2cc(C(=O)O)ccc21 (centres undefined) | -5.58% (inactive) |  |
| CC(=O)NCCc1c[nH]c2ccc(O)cc12 | 4.83% (inactive) |  |
| Cc1cc2c(cc1Cl)N(C(=O)Nc1ccnc3ccccc13)CC2 | -1.62% (inactive) |  |
| Cc1cccc(C)c1OCC(N)C(C)C (centres undefined) | 1.88% (inactive) |  |
| O=C(O)c1cccnc1C(=O)O | -2.67% (inactive) |  |
| Nc1nc2[nH]c(=O)cnc2c(=O)[nH]1 | -10.6% (inactive) |  |

— PubChem BioAssay (NCATS)
